ugtP null kill: growth inhibition of ugtP-null S. aureus, primary screen, RN4220 ugtP deletion, OD600 | 16 h | growth inhibition, % (test concentration not listed) | hit rate 0.54% among 330,000 | AID 1259309, 2017; in the data active means growth inhibition above about 68%
Sa RN4220 lethal: growth inhibition of S. aureus RN4220, primary screen, OD600; 16 h; inhibition, % (no concentration beside the values); hit rate 0.33% among 330,000; AID 1259311, 2017; in the data active means inhibition above about 85%
SSB-PriA inh: inhibitors of Klebsiella pneumoniae PriA binding to SSB C-terminal tail, primary screen, biochemical, AlphaScreen | hit rate 0.6% among 430,000 | PriA–SSB C-terminal tail interaction (Klebsiella pneumoniae) | AlphaScreen SSBct-PriA binding, biotinylated peptide | inhibition, % at 33 µM; in the data active means inhibition mostly above about 37%, no sharp cut-off; inactive means mostly below about 20%
Mtb bLac sens: beta-lactam sensitization of Mtb H37Rv, H37Rv. M. tuberculosis H37Rv growth with meropenem, percent inhibition. inhibition, % at 25 µM. hit rate 0.27% among 330,000. AID 434955, 2010; call rule not given here;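 further: growth measured after seven days incubation then overnight dye step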
Mtb hypoxia inh: PubChem AID 1159583; M. tuberculosis hypoxia-regulated fluorescent reporter, fluorescence; fluorescence inhibition, % (no concentration beside the values); hit rate 0.1% among 300,000; in the data active means fluorescence inhibition mostly above about 23%, no sharp cut-off; inactive means mostly below about 17%
A number is an active result; ! = not active in a repeat. The list is not random: actives were taken first. Their share in the collection is about 1%.

For CN(C)c1ccc(C=C2C=CC=C2)cc1 the results were ugtP null kill inactive, Sa RN4220 lethal inactive, SSB-PriA inh 41 and Mtb hypoxia inh inactive.
`CCS(=O)(=O)N1CCC(Oc2ncccc2Br)CC1` gave SSB-PriA inh inactive.
For O=C(NCCCn1ccnc1)C(=O)NCC1OCCCN1S(=O)(=O)c1ccc(Cl)cc1 (stereo not given) the results were ugtP null kill inactive, Sa RN4220 lethal inactive, SSB-PriA inh inactive, Mtb bLac sens inactive and Mtb hypoxia inh inactive.
For CN(C(=O)C(=O)Nc1nc(-c2ccccn2)cs1)C1CCSC1 (stereo not given) the results were SSB-PriA inh 138.
For Cc1nc(Nc2ccccc2)sc1C(=O)c1ccccc1 the results were SSB-PriA inh inactive and Mtb bLac sens inactive.
For COc1cc(/C=C2\SC(N)=NC2=O)ccc1OCC(=O)Nc1ccc(C)cc1 the results were ugtP null kill inactive, Sa RN4220 lethal inactive, Mtb bLac sens inactive and Mtb hypoxia inh 53.
Cc1ccc(OCc2nc(C#N)c(N3CCOCC3)o2)cc1 was read as SSB-PriA inh 82.0.
For C[C@H]1C(=O)NCCN1C(=O)CCCSc1ccc(Cl)cc1 the results were SSB-PriA inh inactive.
Screening C1CN2CN3CCN(CN1C3)C2 returned SSB-PriA inh 80.
For CC(=O)N1CC(C(=O)Nc2ccc(C)c(Cl)c2)C1 the results were SSB-PriA inh inactive.
For CCOC(=O)N1CCN(C(=O)Nc2nc(CC(=O)NC3CCCCCC3)cs2)CC1 the results were SSB-PriA inh inactive.
For S=c1[nH]nc(-c2ccccn2)n1/N=C/c1cccs1 the results were Mtb bLac sens inactive.
Screening c1ccc2c(c1)ccc1cccnc12 returned SSB-PriA inh inactive.
Screening Cc1cc2cc(CNC(=S)Nc3ccc(OC(F)(F)F)cc3)ccc2n1C returned ugtP null kill inactive, Sa RN4220 lethal inactive, SSB-PriA inh 62.2, Mtb bLac sens inactive and Mtb hypoxia inh inactive.
For Cc1cc(C(=O)N/N=C/c2c(CO)cnc(C)c2O)c2ccccc2n1 the results were Mtb bLac sens inactive.
`O=c1c2ccccc2nc(/C=C/c2ccc(O)c(O)c2)n1-c1ccccc1` gave ugtP null kill inactive, Sa RN4220 lethal inactive, SSB-PriA inh inactive, Mtb bLac sens inactive and Mtb hypoxia inh inactive.
For Cc1cccc(NC(=O)NCc2ccc3c(c2)cc(C)n3C)c1 the results were ugtP null kill inactive, Sa RN4220 lethal inactive, SSB-PriA inh 45.9, Mtb bLac sens inactive and Mtb hypoxia inh inactive.
Screening CC(=O)N1N=C(c2ccccc2NS(C)(=O)=O)CC1c1cccc2nccnc12 (stereo not given) returned SSB-PriA inh inactive.
Screening Cc1nnc(NC(=O)c2ccc(-n3cncn3)nn2)s1 returned SSB-PriA inh inactive.
`COc1ccc2cc(C(=O)N3CCc4cnc(N5CCOCC5)nc4C3)[nH]c2c1` gave SSB-PriA inh inactive.
For [O-][n+]1cccc2c(Br)cc(Br)c(O)c21 the results were ugtP null kill inactive, Sa RN4220 lethal inactive, SSB-PriA inh 69, Mtb bLac sens inactive and Mtb hypoxia inh inactive.
Screening CCCN1CCCc2cc(CCNS(=O)(=O)c3ccccc3F)ccc21 returned SSB-PriA inh 50.0.
Cc1cccc(-c2nc3n(n2)C(=O)CC(c2ccco2)S3)c1 (stereo not given) was read as SSB-PriA inh inactive.
`Oc1ccc(-c2ccc(O)c3ncccc23)c2cccnc12` gave SSB-PriA inh inactive.
CCOc1ccc(NCc2ccccc2OCc2cccc(F)c2)cc1 was read as ugtP null kill 92.1, Sa RN4220 lethal inactive, SSB-PriA inh inactive, Mtb bLac sens inactive and Mtb hypoxia inh inactive.
COc1cccc(CNC(=O)Cc2csc(Nc3cc(OC)ccc3OC)n2)c1 was read as SSB-PriA inh 22.0.
For Cc1onc(-c2ccccc2)c1C(=O)NC(=S)NNC(=O)c1ccc(O)cc1O the results were ugtP null kill inactive, Sa RN4220 lethal inactive, SSB-PriA inh inactive, Mtb bLac sens inconclusive and Mtb hypoxia inh inactive.
CC(=O)c1cccc(NC(=O)c2onc(C)c2Cl)c1 was read as ugtP null kill inactive, Sa RN4220 lethal inactive, SSB-PriA inh 115.4, Mtb bLac sens inactive and Mtb hypoxia inh inactive.
`CC(=O)Nc1cccc(NC(=O)Cc2csc(Nc3cccc(C(F)(F)F)c3)n2)c1` gave SSB-PriA inh inactive.
CCOc1ccc(NC(=S)NN(C)C(=S)Nc2ccc(OCC)cc2)cc1 was read as ugtP null kill inactive, Sa RN4220 lethal inactive, SSB-PriA inh 40.2, Mtb bLac sens inactive and Mtb hypoxia inh inactive.
For COC(=O)N1CCc2c(sc(NC(=O)c3ccc(C(C)(C)C)cc3)c2C(N)=O)C1 the results were SSB-PriA inh inactive.
`COc1ccccc1CC(=O)N1CCCC[C@H](c2ccc(Cl)cc2)C1` gave SSB-PriA inh inactive.
Screening Cn1ccnc1SCC(=O)Nc1ccc(Oc2ccccc2)cc1 returned ugtP null kill inactive, Sa RN4220 lethal inactive, SSB-PriA inh 40, Mtb bLac sens inactive and Mtb hypoxia inh inactive.
For Cc1onc(-c2ccccc2Cl)c1C(=O)NCCN1Cc2ccccc2C1=O the results were ugtP null kill inactive, Sa RN4220 lethal inactive, SSB-PriA inh 47, Mtb bLac sens inactive and Mtb hypoxia inh inactive.
`COC(=O)N1CCc2ccc(NC(=O)c3cc(Br)cs3)cc2C1` gave SSB-PriA inh inactive.
CN(N=Cc1cc(Cl)cc(Cl)c1O)C(=S)NC(C)(C)C was read as ugtP null kill 99.7, Sa RN4220 lethal 100.5, SSB-PriA inh inactive and Mtb hypoxia inh inactive.
`CC(C)(C)C1CCC(=NNc2ccc(S(N)(=O)=O)cc2[N+](=O)[O-])CC1` (stereo not given) gave ugtP null kill inactive, Sa RN4220 lethal inactive, SSB-PriA inh 45, Mtb bLac sens inactive and Mtb hypoxia inh inactive.
For Cc1ccsc1C=Nn1c(-c2ccccn2)n[nH]c1=S the results were ugtP null kill inactive, Sa RN4220 lethal inactive, SSB-PriA inh 88 and Mtb hypoxia inh inactive.

Screens as filed in PubChem BioAssay.
